A selection: hits, their analogues and other compounds. The true share with any hit is near 12%.
JMJD2A Tudor: qHTS Assay for Inhibitors of JMJD2A-Tudor Domain | Lysine-specific demethylase 4A (Homo sapiens), O75164 | Potency, µM (series often up to 114 µM), hits mostly inhibitors | AlphaScreen JMJD2A-Tudor / H3K4me3 peptide binding | 4.4% of 390,000 active; also: nearly all actives have a fitted effect of over 50% in size
L3MBTL1 block: qHTS Assay for the Inhibitors of L3MBTL1; Potency, µM (titrated, usually from 57.1 µM), usual class: inhibitors; AID 485360, 2010; Lethal(3)malignant brain tumor-like protein 1 (Homo sapiens), Q9Y468; 0.66% of 230,000 active; AlphaScreen L3MBTL1–H3K9me1 peptide binding; also: nearly all actives have a fitted effect of over 60% in size
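AlphaScreen proximity signal between nickel-chelate acceptor and streptavidin donor beads (final 10 ug/mL) reports binding of 50 nM L3MBTL1 to 75 nM biotin-H3 K9me1 peptide; complex incubated with compounds 30 min at room temperature; cefsulodin titration as control.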
G9a inh: qHTS Assay for Inhibitors of Histone Lysine Methyltransferase G9a; Histone-lysine N-methyltransferase EHMT2 (Homo sapiens), Q96KQ7; G9a H3K9 monomethylation, AlphaScreen, 2 h; Potency, µM (series often up to 102 µM), hits mostly inhibitors; 8.8% of 350,000 active; AID 504332, 2011; also: nearly all actives have a fitted effect of over 75% in size
Target sequence (Q96KQ7 913-1193 limits assumed): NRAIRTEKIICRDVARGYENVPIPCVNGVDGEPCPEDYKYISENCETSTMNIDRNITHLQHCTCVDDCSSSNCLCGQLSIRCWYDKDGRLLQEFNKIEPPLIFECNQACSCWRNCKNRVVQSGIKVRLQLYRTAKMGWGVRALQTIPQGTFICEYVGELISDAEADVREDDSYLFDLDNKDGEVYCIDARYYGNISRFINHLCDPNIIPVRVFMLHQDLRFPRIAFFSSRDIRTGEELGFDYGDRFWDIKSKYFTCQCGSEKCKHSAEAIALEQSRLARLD
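Readings reflect AlphaScreen signal from monomethyl-H3K9 antibody detection. HMT at 20 nM; substrate b-H3K9 500 nM; cofactor SAM 20 uM; 2 h RT reaction; compounds tested as titrations in qHTS with 15 min preincubation.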
BAZ2B block: qHTS Assay for Inhibitors of BAZ2B; Bromodomain adjacent to zinc finger domain protein 2B (Homo sapiens), Q9UIF8; AlphaScreen BAZ2B-H3K14Ac peptide displacement; Potency, µM (series often up to 114 µM), most hits filed as inhibitors; 4.4% of 360,000 active; also: nearly all actives have a fitted effect of over 60% in size
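AlphaScreen displacement: compounds (up to 110uM) incubated 30 min at room temperature with a preformed 50 nM BAZ2B/50 nM biotinylated H3K14Ac peptide complex in PBS pH 7.4 with Tween-20. Donor and acceptor beads at 10 ug/mL final added, 20 min light-protected before reading.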
HP1b chromo inh: HTS for Inhibitors of HP1-beta Chromodomain Interactions with Methylated Histone Tails; Chromobox protein homolog 1 (Homo sapiens), P83916; AlphaScreen HP1-beta / biotin-H3K9me3 peptide binding; Potency, µM (doses to about 114 µM), actives largely listed as inhibitors; 0.56% of 390,000 active; also: nearly all actives have a fitted effect of over 70% in size
Target sequence (P83916 whole entry, looked up): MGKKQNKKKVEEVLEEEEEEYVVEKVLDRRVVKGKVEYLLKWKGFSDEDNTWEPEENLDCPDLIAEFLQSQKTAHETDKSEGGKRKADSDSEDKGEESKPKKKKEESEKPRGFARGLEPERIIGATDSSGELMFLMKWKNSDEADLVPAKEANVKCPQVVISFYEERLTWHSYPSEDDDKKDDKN
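HP1-beta protein (50 nM final) preincubated 30 min at room temperature with biotinylated H3(1-18)K9me3 peptide (50 nM) in PBS pH 7.4, 0.01% Tween-20, then compound added for 30 min. AlphaScreen streptavidin donor/nickel chelate acceptor beads (10 ug/mL final), 30 min dark, luminescence read.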
Sfp inh: qHTS Assay for Inhibitors of Bacillus subtilis Sfp phosphopantetheinyl transferase (PPTase). 4'-phosphopantetheinyl transferase ffp (Bacillus subtilis), Q9F4F7. Biochemical Sfp PPTase activity, qHTS. Potency, µM, usual class: inhibitors. 3.5% of 310,000 active. AID 1490, 2009;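 also: the enzyme is Sfp with the accession as filed and its product quenches rhodamine fluorescence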
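Compounds were incubated with enzyme (final 15 nM) for 15 min at room temperature before substrate addition started the reaction. Fluorescence at 525 nm excitation, 598 nm emission was recorded immediately and after 30 minutes.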
Of the large screens only hits and unclear results are named; the others gave an inactive call. Calls follow the shape of the dose curve; as a rule, active = well fitted curve in the direction sought with a large enough effect; inconclusive = small, poorly fitted or top-dose-only effect, or another doubt; inactive = no such curve, though single readings can be large; an effect the other way counts as inactive or inconclusive.

Cc1cc(C)c(NC(=O)c2sc3nc(C)[nH]c(=O)c3c2C)c(C)c1	none (no result: JMJD2A Tudor, HP1b chromo inh)
CCc1nn2c(=O)cc(COC(=O)C(CC)c3ccccc3)nc2s1 (configuration not stated)	none (no result: L3MBTL1 block, Sfp inh)
CN1CCN(c2ccnc(-c3ccc(N(C)C)cc3)n2)CC1	none (no result: JMJD2A Tudor, L3MBTL1 block, BAZ2B block, HP1b chromo inh)
CN(C)C(=S)N=Nc1[nH]c2ccccc2c1O	G9a inh 7.94µM
COc1ccc(N2Cc3ccccc3C2=NC(=O)c2cccc([N+](=O)[O-])c2)cc1	G9a inh 20µM, BAZ2B block inconclusive
COc1ccc2c(c1)CC(C(=O)Nc1c(C)cc(C)cc1C)CO2 (configuration not stated)	none (no result: L3MBTL1 block, Sfp inh)
CCN1CCN(C(=O)C(=O)c2cn(CC(=O)N3CCCCCC3)c3ccccc23)CC1	G9a inh 50.1µM (no result: L3MBTL1 block)
O=C(Cc1ccc(S(=O)(=O)N2CCOCC2)s1)N1CCN(S(=O)(=O)c2ccc(Cl)cc2)CC1	none (no result: Sfp inh)
COCC(C)NCc1ccccc1C (configuration not stated)	JMJD2A Tudor 6.3µM, G9a inh inconclusive, BAZ2B block 40µM, HP1b chromo inh inconclusive (no result: L3MBTL1 block)
O=C(N/N=C/c1ccc(O)cc1O)C(=O)N/N=C/c1ccc(O)cc1O	JMJD2A Tudor 2.51µM, L3MBTL1 block 0.708µM, BAZ2B block 35.5µM
O=C1CC(c2ccc(Cl)c([N+](=O)[O-])c2)c2ccc3ccccc3c2N1 (configuration not stated)	JMJD2A Tudor inconclusive
[O-]/C(=C(\C(=S)NCc1ccco1)[n+]1ccccc1)c1ccccc1Br	G9a inh inconclusive, BAZ2B block inconclusive, Sfp inh 13µM
Cc1cc2c(cc1NS(=O)(=O)c1ccc(Br)cc1)n(C)c(=O)c(=O)n2C	none (no result: L3MBTL1 block, Sfp inh)
Cc1cccc(N=C2N=C(N)c3ccccc32)c1	none
CCC1Nc2ncnc(N3CCN(c4ccccc4)CC3)c2N(Cc2ccc(C)cc2)C1=O (configuration not stated)	JMJD2A Tudor 56.2µM, G9a inh inconclusive, BAZ2B block inconclusive (no result: Sfp inh)
COc1cccc(CNC(=O)Cn2nc(-c3ccc(C)cc3)ccc2=O)c1	none (no result: L3MBTL1 block, Sfp inh)
O=S(=O)(c1cccs1)N1CCN(c2nc(-c3cccs3)nc3ccccc23)CC1	none (no result: L3MBTL1 block, G9a inh, BAZ2B block, Sfp inh)
Cc1nc(SCC(=O)N2CC(=O)Nc3ccccc32)nc(C)c1C	G9a inh 32µM (no result: L3MBTL1 block)
COc1ccccc1Nc1nnc(SCC(=O)N2CC(=O)Nc3ccccc32)s1	G9a inh 50µM
COc1ccccc1C1NC=C([N+](=O)[O-])C=C1[N+](=O)[O-] (configuration not stated)	JMJD2A Tudor inconclusive, G9a inh 3.5µM, BAZ2B block 45µM, HP1b chromo inh inconclusive, Sfp inh inconclusive
COc1cccc(/C=N/Nc2ccc([N+](=O)[O-])cc2)c1O	G9a inh inconclusive (no result: L3MBTL1 block)
O=C(N=C1c2ccccc2CN1c1ccc(F)cc1)c1ccc(Cl)nc1	G9a inh 22.4µM
COc1ccc(Cl)cc1NC(=O)c1cc2nc(-c3ccc(C)cc3)cc(C(F)(F)F)n2n1	none (no result: L3MBTL1 block, Sfp inh)
CCOC(=O)CCCNC(=O)N1CCc2nc(-c3ccccc3)c3c(c2C1)CO[C@@H](C)C3	none (no result: JMJD2A Tudor, L3MBTL1 block, G9a inh, BAZ2B block, HP1b chromo inh)
CCOC(=O)c1c(-c2ccc(OC)cc2)csc1NC(=O)CNCc1ccco1	JMJD2A Tudor inconclusive
Cc1cccc(Nc2nc(N)c([N+](=O)[O-])c(NCCO)n2)c1	none
COc1cccc(-c2nc(S(=O)(=O)c3ccccc3)c(N3CCC(C)CC3)o2)c1	JMJD2A Tudor inconclusive, G9a inh 17.8µM, BAZ2B block inconclusive (no result: L3MBTL1 block, Sfp inh)
Cc1c(C(=O)NCc2ccc(F)cc2)oc2ccc(S(=O)(=O)N3CCOCC3)cc12	none (no result: L3MBTL1 block)
CC(C)Cn1cc(NC(=O)NCc2ccccc2)c2ccccc2c1=O	G9a inh inconclusive (no result: L3MBTL1 block, Sfp inh)
CCCC1(C)C(C#N)C(=O)NC(=O)C1C#N (configuration not stated)	none (no result: L3MBTL1 block, G9a inh, BAZ2B block, Sfp inh)
O=C(NCCCn1ccnc1)/C(=C/c1ccco1)NC(=O)c1ccco1	JMJD2A Tudor inconclusive, HP1b chromo inh inconclusive
O=C1CC(c2ccccc2)CC2=C1C1(CCCCC1)N=C(Nc1nc3ccccc3o1)N2 (configuration not stated)	none (no result: L3MBTL1 block, G9a inh, BAZ2B block, HP1b chromo inh, Sfp inh)
Cc1cc(N2CCC(C)CC2)nc2cccc(O)c12	JMJD2A Tudor inconclusive, G9a inh 50µM (no result: L3MBTL1 block)
COc1ccc(NC(=O)C2CCC(C(C)(C)C)CC2)cc1S(=O)(=O)N1CCOCC1 (configuration not stated)	none (no result: Sfp inh)
COc1ccc(CC(=O)NCc2nnc(SCc3ccc([N+](=O)[O-])cc3)n2C)cc1	none
CCOC(=O)c1ccc(N=c2scc(C)n2CC)cc1	JMJD2A Tudor 39.8µM, G9a inh 22.4µM, BAZ2B block 39.8µM, HP1b chromo inh inconclusive
COc1ccc(C2C(C#N)=C(N)N(c3cccnc3)C3=C2C(=O)CC(C)(C)C3)cc1OC (configuration not stated)	G9a inh 35µM
COc1ccc(C(O)c2nccc3cc(OC)c(OC)cc23)cc1OC (configuration not stated)	JMJD2A Tudor inconclusive, G9a inh 3.5µM, BAZ2B block 56µM (no result: L3MBTL1 block)
O=C(Nc1ccc(-c2cn3cccnc3n2)cc1)c1ccccc1F	none (no result: L3MBTL1 block, Sfp inh)
Cc1nc(C)c(-c2csc(Nc3cccc(O)c3)n2)s1	G9a inh 50µM, BAZ2B block inconclusive
COc1ccc(CC2(CO)CCN(C/C=C/c3ccccc3OC)CC2)cc1	none
CN(C)c1ccc(-c2cc(-n3ccnc3)ncn2)cc1	Sfp inh 50µM (no result: JMJD2A Tudor, L3MBTL1 block, G9a inh, BAZ2B block, HP1b chromo inh)
Cc1ccc(CNC(=O)c2ccc(CNS(=O)(=O)c3ccc4c(c3)C(C)(C)C(=O)N4C)cc2)o1	G9a inh 45µM, Sfp inh 50µM
